Screens (PubChem BioAssay)
Rows were chosen to be rich in hits. Some 2.1% of all compounds tested hit in one or more screens of this group.
aSyn rescue = inhibitors of alpha-synuclein toxicity in yeast. Yeast expressing alpha-synuclein, growth rescue, BacTiter-Glo, 24 h. Potency, µM (series often up to 46.1 µM), usual class: activators. 0.14% of 370,000 active. AID 652106; further: nearly all actives have a fitted effect of over 65% in size
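Rescue of yeast growth: cells expressing toxic alpha-synuclein, induced in galactose at OD600 0.02, incubated with compound 24 h at 30 C. ATP luminescence quantified growth; inhibitors of toxicity appear as activators.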
FUS suppressor = suppressors of FUS proteinopathy in yeast; Potency, µM (top dose mostly 76.6 µM), usual class: activators; 0.24% of 390,000 active; S. cerevisiae FUS-expressing, growth rescue, OD600, 24 h; AID 1347120; further: nearly all actives have a fitted effect of over 55% in size
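Steps: raffinose overnight preculture; dilution to OD 0.005 in 2% galactose minimal medium; compound addition (concentration series); 24hr at 30C, 99% humidity; absorbance read at 600 nm.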
Abeta rescue = compounds reversing amyloid beta toxicity in yeast | yeast expressing A-beta42, growth rescue, OD600, 48 h; response scale: 0% DMSO, 100% iron-clioquinol control | 0.063% of 410,000 active | AID 1347071 | Potency, µM (highest dose often 46.1 µM), usual class: activators; further: nearly all actives have a fitted effect of over 55% in size
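Yeast growth medium received pinned compounds, then yeast cells expressing toxic A-beta were added; plates incubated at 30 C for 48 hr. Growth read as absorbance at 600 nm, normalized to DMSO and equimolar FeCl3 plus clioquinol controls.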
TDP43 rescue = rescues yeast growth from TDP-43 toxicity | Potency, µM (top dose mostly 46.1 µM), most hits filed as activators | TDP-43 expressing yeast growth rescue, BacTiter-Glo, 24 h | 1.8% of 410,000 active | AID 652104; further: nearly all actives have a fitted effect of over 50% in size
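Yeast cells expressing TDP-43 under galactose induction are exposed to compounds for 24 hr at 30 deg C. BacTiter-Glo luminescence measures growth, so protective compounds score as activators.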
Each line names hits and unclear results; the compound was inactive in the other large screens; ! = repeats disagree. The call rests on the fitted dose curve; in most records, active means well fitted curve in the direction sought with a large enough effect; inconclusive means small, poorly fitted or top-dose-only effect, or another doubt; inactive means no such curve, though single readings can be large; an effect the other way counts as inactive or inconclusive.

CC(C)CCNC(=O)c1ccc(NC(=O)N2CCCCc3ccccc32)cc1	none (no result: aSyn rescue)
Cc1ccc(C(=O)O/N=C2\CCCc3ccccc32)cc1	none (no result: aSyn rescue)
COc1ccc(-c2ccc(C(=O)Nc3ccc(OC)nc3)c3occc23)c(C)c1	FUS suppressor inconclusive, TDP43 rescue 35.5µM
COc1ccc(CNC(=O)COCc2cc(-c3ccc4c(c3)OCO4)on2)cc1	none (no result: aSyn rescue)
O=C(N/N=C/c1ccccc1C(=O)O)c1ccccc1Br	none
N#Cc1ccc(NC(=O)COc2ccccc2C(=O)Nc2ccccc2)cc1	none (no result: FUS suppressor, Abeta rescue, TDP43 rescue)
COc1ccc(/C=N/Nc2nc(N3CCCCC3)nc(N3CCCCC3)n2)cc1[N+](=O)[O-]	FUS suppressor inconclusive
O=C1/C(=C/c2ccccc2)SC(=S)N1C1CCS(=O)(=O)C1 (stereo not given)	none
CCN(c1ccccc1C)S(=O)(=O)c1nnc(NC(=O)c2ccccc2C)s1	none (no result: aSyn rescue)
Cc1cccc(C)c1NC(=O)c1ccc(-c2ccc(Cl)cc2Cl)o1	none
CN(Cc1ccccc1)C(=O)CCn1c(=O)oc2ccccc21	none
COC(=O)c1ccc2[nH]c(C3(O)CCCCC3)c(C)c2c1	TDP43 rescue 18µM
O=C1N2Cc3ccccc3C2CS(=O)(=O)N1CCc1ccccc1 (stereo not given)	none (no result: aSyn rescue, Abeta rescue, TDP43 rescue)
Cn1nc(-c2cccnc2)nc2c(=O)n(C)c(=O)nc1-2	none (no result: FUS suppressor, Abeta rescue, TDP43 rescue)
CCOC(=O)/C(C#N)=C\c1cn(C)c2ccccc12	none
Cc1cccc(NC(=O)CCn2nc(-c3ccccc3)c3ccccc3c2=O)c1	FUS suppressor inconclusive, TDP43 rescue 20µM (no result: aSyn rescue)
O=C1c2ccccc2C(c2nnnn2Cc2ccccc2)N1CCOc1ccccc1 (stereo not given)	aSyn rescue 25.1µM, TDP43 rescue 11.2µM
O=C(CSc1nc(-c2ccccc2)c(-c2ccccc2)o1)N1CCCCC1	FUS suppressor inconclusive
COc1cccc(N/C(SC)=C(/C#N)C(=O)NCc2cccs2)c1	TDP43 rescue 14µM
Cc1ccc(S(=O)(=O)NCc2ccccc2C)cc1	none
O=C(O)CSc1cccc[n+]1[O-]	none
Cc1cc(C)c(OCC(=O)Nc2cccc(-c3nc4ncccc4o3)c2)c(Br)c1	none (no result: aSyn rescue)
O=C(O)/C=C/C(=O)Nc1ccc(Oc2ccccc2)cc1	TDP43 rescue inconclusive
CCOc1ccccc1N(CC)C(=O)c1cc2c(=O)n(CC)c3ccccc3c2s1	FUS suppressor 31.6µM (no result: aSyn rescue)
CC(C)CN(CC(C)C)C(=O)c1cn(C(C)c2ccccc2)nn1 (stereo not given)	none (no result: aSyn rescue, Abeta rescue, TDP43 rescue)
C[C@@H]1CN([C@H](C)CO)C(=O)c2cc(NC(=O)Nc3ccc(C(F)(F)F)cc3)ccc2O[C@H]1CN(C)C(=O)Nc1ccc(F)cc1	FUS suppressor 28µM
CCN(CC)c1nc(-c2ccccc2Cl)c2cc(Br)ccc2n1	none (no result: aSyn rescue)
O=C(c1cc(-c2ccco2)on1)N1CCCc2ccccc21	FUS suppressor 35.5µM
CSc1ccc(S(=O)(=O)Nc2ccc3c4c(cccc24)CC3)cc1	aSyn rescue 13µM
O=C1C=C(c2ccc3c(c2)OCO3)C[C@@H](c2ccc3c(c2)OCO3)C1	none
O=C(Nc1cccc(NC(=O)c2ccccc2Cl)c1)c1ccco1	TDP43 rescue 18µM
Cc1ccc(-n2ncc3c(NC4CCCC4)ncnc32)cc1	TDP43 rescue 1.3µM (no result: aSyn rescue)
Cc1ccc(SCC(=O)O/N=C(\N)c2cccnc2)cc1	TDP43 rescue 10µM
CCn1c(COc2ccc(C)cc2)nnc1SCC(=O)c1ccc(-c2ccccc2)cc1	none (no result: aSyn rescue, Abeta rescue, TDP43 rescue)
COc1ccc(CN2C(=O)NC3(CCCCC3)C2=O)cc1F	none
COc1ccc(S(=O)(=O)NCc2cccn2Cc2cccc(C)c2)cc1OC	TDP43 rescue 35.5µM (no result: aSyn rescue)
CC(=O)N(O)c1ccc(C=Cc2ccccc2)cc1	TDP43 rescue 14µM
CCc1cc2c(SC(C)C(=O)NC3CCCC3)ncnc2s1 (stereo not given)	TDP43 rescue 35.5µM
CN(C)c1ccc(/C=C/c2cc(/C=C/c3ccc(N(C)C)cc3)c3ccccc3n2)cc1	none (no result: FUS suppressor, Abeta rescue, TDP43 rescue)
Cc1[nH]c2ccccc2c1/C=N/Nc1ccc([N+](=O)[O-])cc1	TDP43 rescue 2.8µM
CC(C)(C)c1ccc(C(=O)N2CCC2(C)C(=O)Nc2cccc3ncccc23)cc1 (stereo not given)	TDP43 rescue 25µM
Cc1c(Cl)ccc2sc(N3CCN(C(=O)CS(=O)(=O)c4ccccc4)CC3)nc12	FUS suppressor inconclusive, Abeta rescue 12.6µM, TDP43 rescue 17.8µM (no result: aSyn rescue)
O=[N+]([O-])c1cc(C(F)(F)F)ccc1NCC1CCCO1 (stereo not given)	TDP43 rescue 14.1µM
Cc1ccc(SCC(=O)c2c(C)nc3ccccn23)cc1	none
O=C(CCNc1cc(Cl)cc(Cl)c1)c1ccco1	TDP43 rescue 16µM
O=S(=O)(Nc1cccc2c1CCCC2)c1cccc(C(F)(F)F)c1	aSyn rescue inconclusive, Abeta rescue inconclusive, TDP43 rescue 25µM
COC(=O)c1ccccc1NC(=O)CN1C(=O)COc2ccc(Cl)cc21	TDP43 rescue 13µM (no result: aSyn rescue)
COc1ccc(S(=O)(=O)Oc2ccc3ccccc3c2)cc1	TDP43 rescue inconclusive (no result: FUS suppressor)
COc1cc2c(cc1OC)n(CC(=O)c1cccc(Cl)c1)c(=O)n1nc(CCn3nc(C)cc3C)nc21	none (no result: aSyn rescue)
CCC(=O)N1CCc2cc(S(=O)(=O)Nc3cc(C)ccc3OC)ccc21	Abeta rescue inconclusive (no result: aSyn rescue)
S=C(N/N=C/c1ccccc1)N1CCOCC1	Abeta rescue inconclusive, TDP43 rescue 22µM (no result: FUS suppressor)
CCCNC(=O)C1=C(C)C(=O)OC12CCC(C)CC2 (stereo not given)	none
COC(=O)C[C@@H]1CC[C@H]2[C@H](COc3ccc(NC(=O)C4CCC4)cc3C(=O)N2C)O1	none (no result: aSyn rescue, Abeta rescue, TDP43 rescue)
CCCCCSc1nnc2c(n1)OC(CC)Nc1ccc(Br)cc1-2 (stereo not given)	none (no result: aSyn rescue)
COc1ccc(OC)c(CCNC(=O)C2=C(C)C(=O)OC23CCC(C)CC3)c1 (stereo not given)	none (no result: aSyn rescue)
CNc1oc(-c2cccs2)nc1S(=O)(=O)c1ccccc1	none
CC1CCN(C(=O)CSc2ccc(-c3ccccc3)nn2)CC1	TDP43 rescue 17.8µM
COc1cc(OC)c(OC)cc1/C=C1\CC(C)C/C(=C\c2cc(OC)c(OC)cc2OC)C1=O (stereo not given)	FUS suppressor 25.1µM
Cn1c(=O)c2cc(C(=O)NC3CCCCCC3)sc2c2ccccc21	none (no result: aSyn rescue)
CCN(CC)C(=O)c1ccc2c(c1)N(Cc1c(F)cccc1Cl)C(=O)c1ccccc1S2	FUS suppressor inconclusive, TDP43 rescue 22µM (no result: aSyn rescue)
